PubChem BioAssay

Assay: compound effects on hepatocellular carcinoma cell viability – HepG2, calcein-AM fluorescence, 48 h, basal, profiling panel (AID 1164)
Conditions: higher = more signal
Also: test concentration not given here.

Compound	z-score
O=C1C2C=CC(C(O)c3ccc(B(O)O)cc3)N(Nc3ccc([N+](=O)[O-])cc3)C2C(=O)N1c1ccccc1 (stereo not given)	-5.4
O=C1OCCC/C=C\[C@H]2OC34C=CCN(CCN5CCOCC5)C(=O)[C@H]3N(CCO)C(=O)[C@@H]4C12 (stereo not given in full)	-0.615
CC(=O)n1cc(C(O)C2C=CC3C(=O)N(c4ccccc4)C(=O)C3N2Nc2ccc(C#N)cc2)c2ccccc21 (stereo not given)	0.52
COc1ccc(C(=O)Nc2cccc(CN3C(=O)[C@@]4(O[C@@H](CCn5cc([C@H](O)c6ccccc6)nn5)[C@H]([Si](C)(C)c5ccc(OC)cc5)[C@H]4C)c4ccccc43)c2)cc1	-3.44
COC(=O)[C@@]1(Cc2ccc(F)cc2)[C@H]2c3cc(C(=O)N4CCCC4)n(CCc4ccc(OC)c(Br)c4)c3C[C@H]2CN1C(=O)c1ccccc1	-2.5
CC(C)N1C(=O)c2ccccc2[C@](C)(C(=O)NC2CC2)[C@@H]1c1ccc(CO)cc1	0.176
CCCNC(=O)[C@@]1(C)c2ccccc2C(=O)N(Cc2ccc(OC(F)(F)F)cc2)[C@H]1c1ccc(CO)cc1	1.28
C=CCC(OC(C)=O)[C@@H]1[C@@H](N(Cc2ccc(-c3cccc(C(F)(F)F)c3)o2)C(=O)Cc2ccc(OC)cc2)c2cc(OCCCO)ccc2N1C(=O)Cc1ccc(OC)cc1 (stereo not given in full)	0.641
COC(=O)[C@@]1(Cc2ccccc2)[C@H]2c3cc(C(=O)N(C)C)n(Cc4cc(F)c(F)c(F)c4)c3C[C@H]2CN1C(=O)c1ccccc1	0.545
C=C(C)[C@@H]1CC=C(C(O)C2C=CC3C(=O)N(Cc4ccccc4)C(=O)C3N2n2cnnc2)CC1 (stereo not given in full)	-1.05

Assay: compound effects on multiple myeloma cell viability – MM1S, calcein-AM fluorescence, 48 h, basal, profiling panel (AID 1165);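 also: viability of MM1S multiple myeloma cells under basal unstimulated conditions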
Conditions: higher = more signal

Compound	z-score
COC(=O)[C@@]1(Cc2ccc(OC)cc2)[C@H]2c3cc(C(=O)N4CCCC4)n(CCc4ccccn4)c3C[C@H]2CN1C(=O)c1ccccc1	0.0275
CC(=O)N1Cc2ccccc2C[C@@]2(N=C(c3ccc(OCCCO)cc3)O[C@H]2c2ccccc2)C1=O	-2.19
CC(C)NC(=O)[C@@]1(c2ccc([N+](=O)[O-])cc2)CC(=O)N(C(C)C)[C@@H]1c1ccc(CO)cc1	0.385
CC(C)C(O)C1C=CC2C(=O)N(C)C(=O)C2N1N1CCCCC1 (stereo not given)	-0.602
CCCC[C@@H]1C[C@H]1[C@@H](NC(=O)c1ccccc1)c1ccccc1	-1.43
CCN(CC)c1ccc(N2CC=CC34O[C@@H]5/C=C\CCCOC(=O)C5[C@H]3C(=O)N(CCCO)[C@@H]4C2=O)cc1 (stereo not given in full)	0.794
COc1ccc(C(O)C2C=CC3C(=O)N(c4ccccc4)C(=O)C3N2Nc2ccccc2)c2ccccc12 (stereo not given)	-0.174
O=[N+]([O-])c1ccc(C[n+]2ccc(CCCO)cc2)o1	-0.41
C[N+](C)(C)CCCCNC(=O)[C@H]1C[C@H]2C(=O)N3CCC[C@H]3C(=O)N2[C@H]1c1ccc(O)cc1	-0.642
COCCOC(=O)N1C(=O)[C@@]2(c3ccccc31)[C@H](C(=O)N1CCCCCCC1)[C@H]1C(=O)O[C@H](c3ccccc3)[C@H](c3ccccc3)N1[C@@H]2c1ccccc1OCCO	-0.252
C=CCC(OC(C)=O)[C@@H]1[C@@H](N(Cc2ccc(-c3ccccc3)cc2)C(=O)c2ccc(C)cc2)c2cc(OCCCO)ccc2N1C(=O)Cc1ccc(OC)cc1 (stereo not given in full)	0.711
COC(=O)[C@@]1(Cc2ccc(OC)cc2)[C@H]2c3cc(C(=O)N4CCCC4)n(C[C@H](O)CO)c3C[C@H]2CN1C(=O)c1ccccc1	-1.05
O=C1O[C@H](c2ccccc2)[C@H](c2ccccc2)N2[C@H]1[C@@H](C(=O)NC[C@H](O)c1ccccc1)[C@]1(C(=O)Nc3ccc(C#CC4=CCCCC4)cc31)[C@H]2c1ccc(O)cc1	-3.18
COc1ccc([Si](C)(C)[C@@H]2[C@@H](CCO)O[C@]3(C(=O)N(Cc4ccccc4)c4ccc(N(C=O)c5ccccc5)cc43)[C@H]2C)cc1	-1.54
COc1cc(NN2C(C(O)c3ccccc3)C=CC3C(=O)N(c4ccccc4)C(=O)C32)cc(OC)c1OC (stereo not given)	0.673
CN(C)CCCCNC(=O)[C@@H]1C[C@@H]2C(=O)N[C@@H](CCCCN)C(=O)N2[C@@H]1c1cccc(OCCO)c1	-0.058
COc1c(C)cc(-c2cc3c(c(-c4ccccc4)n2)[Si](C(C)C)(C(C)C)O[C@H]3c2ccccc2)cc1C	-0.521
[N-]=[N+]=NCc1ccccc1C[C@]1(C(=O)NCc2ccccc2)COC(c2ccc(OCCCO)cc2)=N1	-3.38

Compound	z-score
C=CCOC(=O)[C@@H]1[C@H]2C(=O)O[C@H](c3ccccc3)[C@H](c3ccccc3)N2[C@H](c2ccc(OCCOC(=O)[C@H]3C[C@H]4C(=O)N[C@@H](CCCC[N+](C)(C)C)C(=O)N4[C@H]3c3cccc(OCCO)c3)cc2)[C@@]12C(=O)Nc1ccc(I)cc12	-0.135
O=C1OCC=C[C@H]2OC34C=CCN(c5ccc(Cl)cc5)C(=O)[C@H]3N(CCCO)C(=O)[C@@H]4[C@@H]12 (stereo not given in full)	0.237
O=c1cccc(-c2ccccc2)o1	-1.11
C=C(COC)C(=O)CC[C@H](OC(=O)c1cccnc1)c1ccccc1OCCO	-3.3
CCCCCN1CC=CC23O[C@@H]4C=CCCOC(=O)C4[C@H]2C(=O)N(CCCO)[C@@H]3C1=O (stereo not given in full)	0.0357
CCN(CC)c1ccc(N2CC=CC34O[C@@H]5C=CCOC(=O)[C@@H]5[C@H]3C(=O)N(CCCCCO)[C@@H]4C2=O)cc1 (stereo not given in full)	-0.0913
C#C[C@H]1Oc2ccccc2S(=O)(=O)N2CCC[C@@H]12	0.132
O=C1C2C=CC(C(O)c3ccc(B(O)O)cc3)N(Nc3ccc([N+](=O)[O-])cc3)C2C(=O)N1c1ccccc1 (stereo not given)	0.0297
O=C1OCCC/C=C\[C@H]2OC34C=CCN(CCN5CCOCC5)C(=O)[C@H]3N(CCO)C(=O)[C@@H]4C12 (stereo not given in full)	1.31
CC(=O)n1cc(C(O)C2C=CC3C(=O)N(c4ccccc4)C(=O)C3N2Nc2ccc(C#N)cc2)c2ccccc21 (stereo not given)	0.245
COc1ccc(C(=O)Nc2cccc(CN3C(=O)[C@@]4(O[C@@H](CCn5cc([C@H](O)c6ccccc6)nn5)[C@H]([Si](C)(C)c5ccc(OC)cc5)[C@H]4C)c4ccccc43)c2)cc1	-2.63
COC(=O)[C@@]1(Cc2ccc(F)cc2)[C@H]2c3cc(C(=O)N4CCCC4)n(CCc4ccc(OC)c(Br)c4)c3C[C@H]2CN1C(=O)c1ccccc1	-1.66
CC(C)N1C(=O)c2ccccc2[C@](C)(C(=O)NC2CC2)[C@@H]1c1ccc(CO)cc1	0.0418
CCCNC(=O)[C@@]1(C)c2ccccc2C(=O)N(Cc2ccc(OC(F)(F)F)cc2)[C@H]1c1ccc(CO)cc1	0.328
C=CCC(OC(C)=O)[C@@H]1[C@@H](N(Cc2ccc(-c3cccc(C(F)(F)F)c3)o2)C(=O)Cc2ccc(OC)cc2)c2cc(OCCCO)ccc2N1C(=O)Cc1ccc(OC)cc1 (stereo not given in full)	0.018
COC(=O)[C@@]1(Cc2ccccc2)[C@H]2c3cc(C(=O)N(C)C)n(Cc4cc(F)c(F)c(F)c4)c3C[C@H]2CN1C(=O)c1ccccc1	-2.11
C=C(C)[C@@H]1CC=C(C(O)C2C=CC3C(=O)N(Cc4ccccc4)C(=O)C3N2n2cnnc2)CC1 (stereo not given in full)	0.364
